In PubChem BioAssay (NCATS) one finds Potency data, which are given here for 40 compounds.

The source made the active and inactive calls. A call without a number means that no potency is given here. Calls follow the shape of the dose curve; as a rule, active = well fitted inhibition curve with a large enough effect; inconclusive = small, poorly fitted or top-dose-only effect; inactive = no such curve, though single readings can be large or run the other way.

Sequence of Pyruvate kinase (Leishmania mexicana) (Q27686 2-499 E452W): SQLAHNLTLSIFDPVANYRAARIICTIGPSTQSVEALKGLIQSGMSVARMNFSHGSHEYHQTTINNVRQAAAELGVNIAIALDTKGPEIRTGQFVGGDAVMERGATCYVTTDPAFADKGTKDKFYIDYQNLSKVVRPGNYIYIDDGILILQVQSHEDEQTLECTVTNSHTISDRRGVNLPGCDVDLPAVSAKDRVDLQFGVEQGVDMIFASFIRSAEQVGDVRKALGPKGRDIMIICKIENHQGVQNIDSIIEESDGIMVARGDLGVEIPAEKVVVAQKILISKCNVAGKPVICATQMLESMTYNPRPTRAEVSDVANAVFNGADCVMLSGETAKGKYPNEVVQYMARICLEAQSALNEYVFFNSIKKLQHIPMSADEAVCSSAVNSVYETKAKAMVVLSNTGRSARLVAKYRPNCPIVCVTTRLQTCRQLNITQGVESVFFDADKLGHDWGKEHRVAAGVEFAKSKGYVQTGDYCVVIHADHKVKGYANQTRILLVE

This experiment addresses Pyruvate kinase (Leishmania mexicana) (UniProt Q27686). As to the kind of experiment: qHTS Validation Assay for Inhibitors of Leishmania Mexicana Pyruvate Kinase (AID 945). The note with it: purified L. mexicana pyruvate kinase, enzyme activity, E451W mutant enzyme; series mostly up to 57.5 µM. An excerpt: NIH Molecular Libraries Screening Centers Network [MLSCN]
NIH Chemical Genomics Center [NCGC]
PI names: Malcom Walkinshaw, Hugh Morgan and Linda Gilmore
University of Edinburgh, Edinburgh, UK
Species of Leishmania are responsible for a wide spectrum of diseases throughout the tropics and subtropics, ranging from self-healing ulcers to highly disfiguring lesions and serious, often lethal visceral diseases, such as kala-azar. In Leishmania spp. it has been shown that both sugar uptake and gluconeogenesis are necessary to synthesize sufficient hexose-phosphate required for the production of glycoconjugates and the intracellular polysaccharide mannan which are essential for both replication and virulence of the parasites. Therefore, most of the enzymes participating in glycolysis and gluconeogenesis are expected to be essential (Naderer et al., 2006). The assay described here targets pyruvate kinase from Leishmania mexicania (LmPYK) that was obtained as a highly purified preparation from the University of Edinburgh (E451W mutant was provided). A 1536 well assay protocol was set up and validated by screening the LOPAC library in triplicate as an eight point concentration-titration series using the qHTS platform developed at the NCGC.
NCGC Assay Protocol Summary:
Three uL of substrate mix (final concentrations, 50 mM imidazole pH 7.2, 50 mM KCl, 7 mM MgCl2, 0.5 mM PEP, 0.1 mM ADP, 0.01% Tween 20, 0.05% BSA) was dispensed into white solid medium binding Greiner 1536 well plates. 23 nL of compound were delivered by a pin tool and 1 uL of enzyme mix (final concentration, 0.2 nM LmPYK, 50 mM imidazole pH 7.2, 0.05% BSA) was added. Plates were covered with stainless steel gasket-lined lids and incubated at room temperature for 1 hour. Two uL of detection and kinase stop mix (PKLight, Lonza) was added, and luminescence read by a ViewLux (Perkin Elmer) at 2 second exposure/plate using 2x binning. Controls on each plate were as follows: column 1, sixteen-point titration (1:2 dilutions) in duplicate the LmPK activator LOPAC-C8145 beginning at 57 uM final concentration; column 2, sixteen-point titration (1:2 dilutions) in duplicate activator LOPAC-S4063 beginning at 57 uM final concentration; column 3, column 4 DMSO only. Data were normalized to the neutral control (column 3).
Take `CC[N+](C)(C)c1cccc(O)c1`: the Potency result is “inactive”. The entry for `CC(=O)Nc1nnc(S(N)(=O)=O)s1` is “inactive”.

On to `Cc1nc2ccccn2c(=O)c1CCN1CCC(C(=O)c2ccc(F)cc2)CC1`, for which the Potency entry was “inactive”. The entry for `CCCCNc1c(C(=O)OCC)c(C)nc2c1cnn2CC` is “inactive”; for `Cc1ccc(Cl)c(Nc2ccccc2C(=O)O)c1Cl` it is “inactive”; for `CN(C)CC/C=C1\c2ccccc2COc2ccccc21` it is “inactive”. In the case of `CN(C)C(=O)Oc1ccc[n+](C)c1`, the Potency result was “inactive”.

For the compound `c1cnc(N2CCN(Cc3ccc4c(c3)OCO4)CC2)nc1`, the Potency result is “inactive”. Consider `CCNC(=O)N1CCN(CCCC(c2ccc(F)cc2)c2ccc(F)cc2)CC1`, for which the Potency result was “inactive”.

As for `COc1cc2c(cc1OC)-c1cc(=Nc3c(C)cc(C)cc3C)n(C)c(=O)n1CC2`, the Potency entry is “inactive”.

In the case of `CCOC(=O)c1cnc2c(cnn2CC)c1NN=C(C)C`, the Potency result was “inactive”.

`Cc1ccc(=O)n(-c2ccccc2)c1`: the Potency result was “inactive”. On to `Cc1ccc(S(=O)(=O)NC(=O)NN2CCCCCC2)cc1`, for which the Potency result was “inactive”. `CC(=O)Oc1cc(C(C)C)c(OCCN(C)C)cc1C`: the Potency entry is “inactive”. Regarding `CN(C)CCCN1c2ccccc2Sc2ccc(C(F)(F)F)cc21`, the Potency entry was “inactive”. With `C[N+](C)(C)CCOC(=O)CCC(=O)OCC[N+](C)(C)C`, the Potency result was “inactive”.

Turning to `CCO/C([O-])=N/c1c[n+](N2CCOCC2)no1`, the Potency result was “inactive”.

With `CCn1nc(C(=O)O)c(=O)c2cc3c(cc21)OCO3`, the Potency result is “inactive”. The entry for `CCc1c(C)[nH]c2c1C(=O)C(CN1CCOCC1)CC2` (stereo not given) is “inactive”; for `C[C@]12CCC(=O)C=C1CC[C@@H]1[C@@H]2CC[C@@]2(C)[C@H]1CC[C@]2(O)C(=O)CO` it is “inactive”. Turning to `CCCCNC(=O)NS(=O)(=O)c1ccc(C)cc1`, the Potency result is “inactive”. The entry for `CN(C(=O)CCCOc1ccc2[nH]c(=O)ccc2c1)C1CCCCC1` is “inactive”; for `COCC(=O)O[C@]1(CCN(C)CCCc2nc3ccccc3[nH]2)CCc2cc(F)ccc2[C@@H]1C(C)C` it is “inactive”. For `O=C(O)CN(CCN(CC(=O)O)CC(=O)O)CCN(CC(=O)O)CC(=O)O`, the Potency result was “inactive”. Consider `COc1cc(Cc2cnc(N)nc2N)cc(OC)c1OC`, for which the Potency result was “inactive”. As to `CNCCCN1c2ccccc2CCc2ccccc21`, the Potency result is “inactive”. In the case of `C(=C\c1ccccc1)/CN1CCN(C(c2ccccc2)c2ccccc2)CC1`, the Potency entry was “inactive”. In the case of `CCCCNc1ccc(C(=O)OCCN(C)C)cc1`, the Potency result is “inactive”. Consider `COc1ccc(CN(CCN(C)C)c2ccccn2)cc1`, for which the Potency result is “inactive”. The entry for `CCN(CC)CC(=O)Nc1c(C)cccc1C` is “inactive”; for `NC(N)=NC(=O)Cc1c(Cl)cccc1Cl` it is “inactive”; for `C[C@]12CCC(=O)C=C1CC[C@@H]1[C@@H]2C(=O)C[C@@]2(C)[C@H]1CC[C@]2(O)C(=O)CO` it is “inactive”. With `Nc1ncn([C@@H]2O[C@H](CO)[C@@H](O)[C@H]2O)c(=O)n1`, the Potency result is “inactive”.

Turning to `C[C@H](CS)C(=O)N1CCC[C@H]1C(=O)O`, the Potency entry was “inactive”. Turning to `Brc1c(NC2=NCCN2)ccc2nccnc12`, the Potency entry was “inactive”. The entry for `O=C1CC2(CCCC2)CC(=O)N1CCCCN1CCN(c2ncccn2)CC1` is “inactive”; for `CN(C)CCOC(=O)COc1ccc(Cl)cc1` it is “inactive”; for `CCN1CCc2nc(N)oc2CC1` it is “inactive”. `CC1=C(C)C(=O)C(CCCCC#CCCCC#CCO)=C(C)C1=O`: the Potency entry was “inactive”. Regarding `CCN(CC)CCOCCOC(=O)C1(c2ccccc2)CCCC1`, the Potency entry was “inactive”.
